Inconclusive results are not listed. Calls of active or inactive are those of the source. Unless noted, the call rests on the fitted dose curve; in most records, active means well fitted curve in the direction sought with a large enough effect in the repeat runs; inconclusive means weak or mixed curves; inactive means no such curve, though single readings can be large; an effect the other way counts as inactive or inconclusive.
Key:
[1] = qHTS RealTime-Glo MT Cell Viability Assay in HEK293 cells - 0 hour (AID 1224880); further: top concentration of the series differs between compounds; nearly all actives have a fitted effect of over 45% in size
Outline: (§1)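 Luminescence, which tracks viable cell number through reduction of the prosubstrate to a NanoLuc substrate, was read over continuous 37 C culture. Cells (600/well) were premixed with reagent and rested 5 h before 23 nL of compound in DMSO was pinned.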

[2] = A CellTox Green Cytotoxicity Assay to monitor cytotoxicity in HEK293 cells - 32 hour (AID 1224881); further: nearly all actives have a fitted effect of over 40% in size
Outline: (§2)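 Fluorescence from a DNA-binding dye excluded by viable cells was measured repeatedly in the same HEK293 wells (600 cells/well) during continuous compound exposure at 37 C. Each assay gives one read point: 0, 8, 16, 24, 32 or 40 h.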

[3] = A CellTox Green Cytotoxicity Assay to monitor cytotoxicity in HepG2 cells - 0 hour (AID 1224882); further: nearly all actives have a fitted effect of over 35% in size
Outline: (§3)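 Real-time cytotoxicity: fluorescence of a cell-impermeant cyanine dye binding DNA of dead HepG2 cells, measured repeatedly (0–40 h) during compound exposure at 37 C. Cells seeded 600/well with reagent, dosed after 5 h.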

[4] = A CellTox Green Cytotoxicity Assay to monitor cytotoxicity in HEK293 cells - 8 hour (AID 1224884); further: nearly all actives have a fitted effect of over 35% in size
Outline: as §2

[5] = qHTS RealTime-Glo MT Cell Viability Assay in HepG2 cells - 16 hour (AID 1224885); further: nearly all actives have a fitted effect of over 50% in size
Outline: (§4)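 Cells + NanoLuc/prosubstrate dispensed (600 cells/well) → 5 h at 37 C/5% CO2 → compounds in DMSO transferred → 40 h incubation at 37 C, luminescence read at 0, 8, 16, 24, 32, 40 h.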

[6] = qHTS RealTime-Glo MT Cell Viability Assay in HEK293 cells - 24 hour (AID 1224886); further: top concentration of the series differs between compounds; nearly all actives have a fitted effect of over 50% in size
Outline: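 Tox21 10K qHTS, HEK293, 600 cells/well, RealTime-Glo reagent co-dispensed with cells; 5 h preincubation, compound by pintool, 37 C, luminescence at 0–40 h.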

[7] = A CellTox Green Cytotoxicity Assay to monitor cytotoxicity in HEK293 cells - 16 hour (AID 1224888); further: nearly all actives have a fitted effect of over 35% in size
Outline: as §2

[8] = qHTS RealTime-Glo MT Cell Viability Assay in HepG2 cells - 0 hour (AID 1224889); further: nearly all actives have a fitted effect of over 50% in size
Outline: as §4

[9] = A CellTox Green Cytotoxicity Assay to monitor cytotoxicity in HepG2 cells - 8 hour (AID 1224890); further: nearly all actives have a fitted effect of over 45% in size
Outline: as §3

[10] = qHTS assay to identify small molecule antagonists of the estrogen receptor alpha (ER-alpha) signaling pathway using the BG1 cell line in the presence of 0.1 nM 17-beta-estradiol - cell viability counter screen (AID 1259241); further: nearly all actives have a fitted effect of over 40% in size
Outline: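 Viability in VM7Luc4E2 cells after 22 hr compound exposure under 0.1 nM 17beta-estradiol stimulation, by CellTiter-Fluor.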

[11] = qHTS assay to identify small molecule antagonists of the androgen receptor (AR) signaling pathway using the MDA cell line in the presence of 0.5 nM R1881 - cell viability counter screen (AID 1259242); further: nearly all actives have a fitted effect of over 45% in size
Outline: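 Live-cell protease activity was measured by CellTiter-Fluor fluorescence after 30 min. Before that, MDA-kb2 MMTV-luciferase cells had 16 hr at 37C without CO2, exposed to test compounds and 0.5 nM R1881 final.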

[12] = target: Estrogen receptor (Homo sapiens) (UniProt P03372); assay: qHTS assay to identify small molecule antagonists of the estrogen receptor alpha (ER-alpha) signaling pathway using the BG1 cell line in the presence of 0.1 nM 17-beta-estradiol (AID 1259244); further: nearly all actives have a fitted effect of over 50% in size
Chain of Estrogen receptor (Homo sapiens) (P03372 whole entry, looked up): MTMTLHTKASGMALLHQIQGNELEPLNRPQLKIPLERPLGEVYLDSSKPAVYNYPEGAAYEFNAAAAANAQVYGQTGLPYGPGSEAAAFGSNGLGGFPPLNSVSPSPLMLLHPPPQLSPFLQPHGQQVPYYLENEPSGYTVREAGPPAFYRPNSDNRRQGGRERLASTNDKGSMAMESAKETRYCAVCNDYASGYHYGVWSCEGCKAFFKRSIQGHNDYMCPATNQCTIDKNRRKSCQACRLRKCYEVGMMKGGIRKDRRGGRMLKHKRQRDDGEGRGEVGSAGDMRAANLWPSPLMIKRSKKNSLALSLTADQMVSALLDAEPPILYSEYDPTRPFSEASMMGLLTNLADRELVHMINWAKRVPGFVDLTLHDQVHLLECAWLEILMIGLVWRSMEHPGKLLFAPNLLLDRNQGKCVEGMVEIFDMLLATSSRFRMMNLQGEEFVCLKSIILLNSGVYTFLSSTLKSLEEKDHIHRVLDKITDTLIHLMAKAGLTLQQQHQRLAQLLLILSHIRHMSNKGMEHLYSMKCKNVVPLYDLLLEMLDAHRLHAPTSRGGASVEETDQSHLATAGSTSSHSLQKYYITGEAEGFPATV
Outline: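 Luciferase luminescence (ONE-Glo, 30 min at room temperature) was read after 22 hr at 37C exposure to compounds plus 17beta-estradiol at 0.1 nM final. Cells were VM7Luc4E2 with endogenous ER-alpha and an ERE-driven luciferase, pre-cultured 5 days in hormone-depleted medium.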

[13] = qHTS assay to identify small molecule phospholipidosis (PLD) inducers (AID 1259344; active means well fitted curve in the direction sought with a large enough effect; an effect the other way counts as inactive or inconclusive)
Outline: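 Read-out is LipidTOX Red fluorescence (ex 595/em 615) imaged in HepG2 cells after 24 h compound exposure at 37 C, with Hoechst nuclear counterstain (ex 352/em 461) allowing per-cell normalisation.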

[14] = qHTS assay to identify small molecule HDAC inhibitors (AID 1259364); further: top concentration of the series differs between compounds; nearly all actives have a fitted effect of over 45% in size
Outline: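 Luminescence read after 30 min room-temperature HDAC-Glo incubation measures cellular class I/II HDAC activity. Compounds were applied for 2 hr at 37 C to HCT-116 wild-type cells seeded the day before.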

[15] = qHTS assay to identify small molecule HDAC inhibitors - cell viability counter screen (AID 1259365)
Outline: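 Cytotoxicity was gauged in wild-type HCT-116 cells after a brief 2hr treatment with DMSO-dissolved compounds at 37C and 5% CO2, using CellTiter-Glo luminescence developed for 30min at room temperature.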

[16] = qHTS RealTime-Glo MT Cell Viability Assay in HEK293 cells - 8 hour (AID 1224887)
Outline: as §1

[17] = qHTS assay to identify small molecule agonists of the sonic hedgehog signaling (Shh) pathway - cell viability counter screen (AID 1259366); further: nearly all actives have a fitted effect of over 50% in size
Outline: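 Stable Gli1-Luc NIH/3T3 clone, 2,000 cells/well. Compound exposure 24hr at 37C. Read-out: CellTiter-Fluor fluorescence.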

[18] = qHTS assay to identify small molecule antagonists of the sonic hedgehog signaling (Shh) pathway - cell viability counter screen (AID 1259367); further: nearly all actives have a fitted effect of over 55% in size
Outline: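 Fluorescence read-out (CellTiter-Fluor, 1 hr at 37C) taken after 23 hr compound treatment of 3T3 Gli1-Luc cells stimulated with conditioned medium. Cells were seeded at 2,000 per well and pre-incubated 4 hr.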

[19] = A CellTox Green Cytotoxicity Assay to monitor cytotoxicity in HepG2 cells - 32 hour (AID 1224883); further: nearly all actives have a fitted effect of over 50% in size
Outline: as §3
On the % scale 0 is the no-effect control and ±100 the full control effect.

CCN(CC)CCOCCOC(=O)C1(c2ccccc2)CCCC1
inactive: Potency [1] | Potency [2] | Potency [3] | Potency [4] | Potency [5] | Potency [6] | Potency [7] | Potency [8] | Potency [9] | outcome [10] | Potency [11] | outcome [12] | Potency [13] | Potency [14] | outcome [15]

CCCCC(CC)COC(=O)c1ccccc1O (stereo not drawn)
inactive: Potency [1] | Potency [2] | Potency [4] | Potency [5] | Potency [6] | Potency [16] | Potency [7] | Potency [8] | Potency [9] | outcome [10] | Potency [11] | outcome [12] | Potency [14] | outcome [15] | Potency [17] | Potency [18]

O=C(O)CCCc1ccccc1
inactive: Potency [1] | Potency [2] | Potency [19] | Potency [4] | Potency [5] | Potency [6] | Potency [16] | Potency [7] | Potency [8] | outcome [10] | Potency [11] | Potency [13] | Potency [14] | outcome [15] | Potency [17] | Potency [18]

C[N+](C)(C)CC(O)CC(=O)[O-] (stereo not drawn)
inactive: Potency [1] | Potency [2] | Potency [3] | Potency [4] | Potency [5] | Potency [6] | Potency [7] | Potency [8] | Potency [9] | outcome [10] | Potency [11] | Potency [13] | Potency [14] | outcome [15] | Potency [17] | Potency [18]

CCOC(C)(C)C
inactive: Potency [2] | Potency [3] | Potency [19] | Potency [4] | Potency [5] | Potency [6] | Potency [16] | Potency [7] | Potency [8] | Potency [9] | outcome [10] | Potency [11] | outcome [12] | Potency [14] | outcome [15] | Potency [17] | Potency [18]

CCN(CC)CCNC(=O)c1cc(S(C)(=O)=O)ccc1OC
inactive: Potency [1] | Potency [3] | Potency [19] | Potency [5] | Potency [6] | Potency [8] | Potency [9] | outcome [10] | Potency [11] | outcome [12] | Potency [14] | outcome [15] | Potency [17] | Potency [18]

CC(C)c1cc2c(cc1S(=O)(=O)O)[C@@]1(C)CCC[C@@](C)(C(=O)O)[C@@H]1CC2
inactive: Potency [2] | Potency [3] | Potency [19] | Potency [4] | Potency [5] | Potency [6] | Potency [16] | Potency [7] | Potency [8] | Potency [9] | outcome [10] | Potency [11] | outcome [12] | Potency [13] | Potency [14] | outcome [15] | Potency [17] | Potency [18]

N[C@H](C(=O)O)c1ccc(O)cc1
inactive: activity change, negative = cytotoxicity [1] -0.65% [at 15.8 µM] | Potency [2] | cytotoxicity [3] -7.08% [at 15.8 µM] | cytotoxicity increase [4] 0.0185% [at 15.8 µM] | activity change, negative = cytotoxic [5] 1.01% [at 15.8 µM] | activity change, negative = cytotoxicity [6] 1.77% [at 15.8 µM] | activity change [7] 0.584% [at 15.8 µM, active compounds read high] | activity change, negative = cytotoxicity [8] 1.28% [at 15.8 µM] | cytotoxicity increase [9] -9.51% [at 15.8 µM] | activity change, negative = cytotoxicity [10] 8.37% [at 19 µM] | viability change, negative = cytotoxic [11] 0.442% [at 19 µM] | activity change, negative = inhibition [12] 12.1% [at 19 µM] | activity change, negative = inhibition [14] -0.75% [at 19 µM] | activity change, negative = cytotoxicity [15] -1.63% [at 19 µM] | viability change, negative = cytotoxic [17] -2.17% [at 19 µM] | Potency [18]

From PubChem BioAssay (Tox21)
